According to ChEMBL document CHEMBL3988442, “University of Dundee, Small-Polar-MMV Screening Library” (2021):

Target: AMP-activated protein kinase, AMPK (Homo sapiens) (UniProt P54646+O43741+P54619+Q9UGJ0+Q9Y478+Q13131+Q9UGI9)
Test: AMP-dependent Kinase enzyme assay. An in vitro enzyme assay that detects ADP turnover that is directly proportional to AMPK activity. This uses naive AMPK that is activated during the assay with MK-8722
Type: functional
Parameters: scale not given: direction of the effect not stated beside the values
Conditions: 30 µM

SMILES	Percent Effect [%]
CCC[C@H]1CN(S(=O)(=O)N(C)Cc2ccccc2)C[C@@H]1N	-0.364
COc1ccc(OC)c(-c2cc(C(=O)NCC3(CO)CC3)n(C)n2)c1	-3.88
Cc1cc(C)c2[nH]c(C(=O)NCCN3CCNC3=O)c(C)c2c1	11.1
Cc1ccnc(NC(=O)c2ccc(F)c(S(=O)(=O)NC3CC3)c2)c1	-7.9
CCc1ccc(C(=O)NC2CCN(c3ccn(C)n3)C2)o1 (stereo not given)	1.78
COc1ccc(-c2cc(C3CCCCCN3S(C)(=O)=O)on2)cc1 (stereo not given)	7.05
COc1ccccc1CN(C)C(=O)C[S+]([O-])Cc1cc(C)on1 (stereo not given)	-2.86
CNCc1cn(C2CCN(C(=O)NCc3ccco3)CC2)nn1	0.812
CCn1cc(CN(C)Cc2cnn(-c3ccc(F)cc3)c2)cn1	13.6
CCCS(=O)(=O)N1CCC(c2ccc(OC)cc2)CC1	2.67
Cn1cnnc1C1CCCN(Cc2nc(Cc3ccccc3)no2)C1 (stereo not given)	12.2
CCNC(=O)c1ccnc(N2CCCC(COc3ccccc3C)C2)c1 (stereo not given)	-0.143
CCc1ccc(C(=O)NC2CCCN(c3ccn(C)n3)C2=O)o1 (stereo not given)	-0.669
O=C(c1cnn2ccccc12)N1CCCC(OCc2ccccn2)C1 (stereo not given)	14.8
Cn1nccc1-c1cccc(CC2CCN(S(C)(=O)=O)C2)n1 (stereo not given)	8.3
CCN(CC)CCCNC(=O)Nc1c(C)cccc1C(C)C	4.58
CCN(C)Cc1cccc(CNC(=O)NCCc2ccccn2)c1	3.33
O=C(Cc1ccccc1Cl)Nc1cc(N2CCCC2)ncn1	0.395
CC(C)C(NC(=O)C1CCCC1)c1cc(O)nc(-c2cccnc2)n1 (stereo not given)	0.00151
CCN(C(=O)CN1CCCN(c2nc(C)ns2)CC1)C1CC1	5.97

SMILES	Percent Effect [%]
NC(=O)CC1CCN(Cc2ccccc2OCC(F)(F)F)CC1	-3.02
CCC(c1ccc(F)cc1F)S(=O)(=O)CCO (stereo not given)	-2.09
Cn1ccnc1C(O)c1ccccc1N1CCN(CC2CCCC2)CC1 (stereo not given)	16.2
Cc1ccc2nc(CN3CCCCC3C(=O)N3CCOCC3)cn2c1 (stereo not given)	8.07
COC(=O)CC1CN(Cc2ccn(-c3ccc(F)cc3)n2)CCO1 (stereo not given)	-6.96
CCc1cc(=O)[nH]c(-c2ccc(NC(CO)CC(C)C)nc2)n1 (stereo not given)	4.58
Cc1noc(C)c1C(=O)N[C@@H]1CC[C@@H](Oc2ccccc2)[C@@H]1O	18.4
CCN(CC)S(=O)(=O)NC1CCN(c2ccc(OC)cc2)CC1	9.49
CN(C)C(=O)c1ccc2c(c1)nc(N1CC[C@H](O)C1)n2C	1.76
Cc1ccnn1CCN1CCCC2(CCC(=O)N(C3CCCC3)C2)C1 (stereo not given)	15.1
CCNC(=O)[C@@H]1C[C@H](N)CN1C(=O)c1c[nH]c2ccccc12	6.06
COc1ccc(C(=O)N2C[C@@H](NC(=O)N(C)C)[C@H](C(C)C)C2)c(OC)n1	1.82
CCc1noc(C(C)N2CCCN(Cc3noc(C4CC4)n3)CC2)n1 (stereo not given)	0.0834
CC(C)C1C(=O)NCCN1C(=O)CCCc1nc(C(C)(C)C)no1 (stereo not given)	-5.25
CNc1ccc(C2CN(c3cc(C)ncn3)CCO2)nc1 (stereo not given)	10.8
CSc1ccc(CNC2CCCc3c2cnn3C)cc1 (stereo not given)	7.44
Cc1cc(C(=O)N2CCCC(c3ccc(C(=O)O)cc3)C2)c(C)o1 (stereo not given)	4.65
COc1c(C2CCCN2CC(=O)Nc2nccs2)c(C)nn1C (stereo not given)	7.38
Cc1nc2c(c(=O)[nH]1)CN(C(=O)CC[C@@H]1CCCN3CCCC[C@H]13)C2	16.1
COc1ccc(C)c(NC(=O)NCc2ncnn2C)c1	-3.74
